Source: PubChem BioAssay (NCI)
The panel holds about 83,000 compounds, 20% with a hit somewhere; the sample as a whole holds those more often.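 Single-concentration screen, 48 h exposure, 96-well plates. Endpoint: percent growth. Below 10 = active.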 Active and inactive are the calls of the source.

Assays:
Experiment in all cases: NCI-60 one-dose screen, 48 h (100 = growth as untreated, 0 = no growth, -100 = all killed)
HCT-15 colon = settings: 10 µM unless noted
HT29 colon = settings: 10 µM unless noted
SNB-75 CNS = settings: 10 µM unless noted
SNB-19 CNS = settings: 10 µM unless noted
U251 CNS = settings: 10 µM unless noted
PC-3 prostate = settings: 10 µM unless noted
SK-MEL-5 melanoma = settings: 10 µM unless noted
UACC-62 melanoma = settings: 10 µM unless noted
LOX IMVI melanoma = settings: 10 µM
SK-MEL-28 melanoma = settings: 10 µM unless noted
SK-MEL-2 melanoma = settings: 10 µM unless noted
EKVX NSCLC = settings: 10 µM unless noted
SN12C renal = settings: 10 µM unless noted
UO-31 renal = settings: 10 µM unless noted
TK-10 renal = settings: 10 µM unless noted
ACHN renal = settings: 10 µM unless noted
CAKI-1 renal = settings: 10 µM unless noted
A498 renal = settings: 10 µM unless noted
CCRF-CEM leukemia = settings: 10 µM unless noted
MOLT-4 leukemia = settings: 10 µM unless noted

Measured: growth

O=S(=O)(O)c1cccc2cccnc12
inactive: HCT-15 colon 117% | HT29 colon 122% | SNB-75 CNS 98.2% | SNB-19 CNS 106% | U251 CNS 113% | PC-3 prostate 86.8% | SK-MEL-5 melanoma 107% | UACC-62 melanoma 109% | LOX IMVI melanoma 107% | SK-MEL-28 melanoma 97.3% | SK-MEL-2 melanoma 108% | EKVX NSCLC 110% | SN12C renal 103% | UO-31 renal 76.8% | TK-10 renal 118% | ACHN renal 111% | CAKI-1 renal 96.1% | A498 renal 104% | CCRF-CEM leukemia 103% | MOLT-4 leukemia 100%

CN1CCN(C(=S)S)CC1
inactive: HCT-15 colon 100% | HT29 colon 75.5% | SNB-75 CNS 105% | SNB-19 CNS 103% | U251 CNS 102% | PC-3 prostate 98.4% | SK-MEL-5 melanoma 111% | UACC-62 melanoma 101% | LOX IMVI melanoma 87.9% | SK-MEL-28 melanoma 115% | SK-MEL-2 melanoma 114% | EKVX NSCLC 106% | SN12C renal 108% | UO-31 renal 98.4% | TK-10 renal 111% | ACHN renal 105% | CAKI-1 renal 99.5% | A498 renal 118% | CCRF-CEM leukemia 89% | MOLT-4 leukemia 105%

COc1ccc2c(ccc[n+]2C)c1
inactive: HCT-15 colon 93.5% | HT29 colon 93% | SNB-75 CNS 78.3% | SNB-19 CNS 101% | U251 CNS 96.7% | PC-3 prostate 119% | SK-MEL-5 melanoma 103% | UACC-62 melanoma 95.5% | LOX IMVI melanoma 105% | SK-MEL-28 melanoma 111% | SK-MEL-2 melanoma 103% | EKVX NSCLC 84.7% | SN12C renal 104% | UO-31 renal 86.5% | TK-10 renal 102% | ACHN renal 98.5% | CAKI-1 renal 96.4% | A498 renal 107% | CCRF-CEM leukemia 98.3% | MOLT-4 leukemia 111%

COc1cc(C(=O)N2CCN(c3ccccc3)CC2)c2ccccc2n1
inactive: HCT-15 colon 18.3% | SNB-75 CNS 20.9% | SNB-19 CNS 28.4% | U251 CNS 11.1% | PC-3 prostate 35.5% | SK-MEL-5 melanoma 16.8% | UACC-62 melanoma 32.6% | LOX IMVI melanoma 16.5% | SK-MEL-28 melanoma 54.6% | EKVX NSCLC 51.6% | SN12C renal 36.8% | UO-31 renal 44.9% | TK-10 renal 57.1% | ACHN renal 60.6% | CAKI-1 renal 36.2% | A498 renal 32.3% | CCRF-CEM leukemia 29.3% | MOLT-4 leukemia 29.9%
active: HT29 colon -19% | SK-MEL-2 melanoma 3.61%

O=C(c1ccccc1)c1ccc(-c2ccc(O)cc2)cc1
inactive: HCT-15 colon 57% | HT29 colon 120% | SNB-75 CNS 43.5% | SNB-19 CNS 59.7% | U251 CNS 37.3% | PC-3 prostate 76.8% | SK-MEL-5 melanoma 23.6% | UACC-62 melanoma 48.5% | LOX IMVI melanoma 73.4% | SK-MEL-28 melanoma 75.1% | SK-MEL-2 melanoma 59.1% | EKVX NSCLC 64.5% | SN12C renal 83.2% | UO-31 renal 45.2% | TK-10 renal 68.7% | ACHN renal 50.4% | CAKI-1 renal 103% | A498 renal 65.1% | CCRF-CEM leukemia 60.7% | MOLT-4 leukemia 120%

CC1(C)C2CCC1(C)C1(C2)OCCS1 (configuration not stated)
inactive: HCT-15 colon 95.9% | HT29 colon 110% | SNB-75 CNS 78.5% | SNB-19 CNS 88.8% | U251 CNS 97% | PC-3 prostate 92.4% | SK-MEL-5 melanoma 93.8% | UACC-62 melanoma 87% | LOX IMVI melanoma 92.2% | SK-MEL-28 melanoma 102% | SK-MEL-2 melanoma 104% | EKVX NSCLC 87.4% | SN12C renal 87.6% | UO-31 renal 90.1% | TK-10 renal 97.9% | ACHN renal 102% | CAKI-1 renal 87.2% | A498 renal 113% | CCRF-CEM leukemia 110% | MOLT-4 leukemia 99.6%

O=S(Cc1ccccc1)/C(=C/NC(=S)Nc1ccccc1)c1ccccc1 (configuration not stated)
inactive: HCT-15 colon 106% | HT29 colon 104% | SNB-75 CNS 80.2% | SNB-19 CNS 110% | U251 CNS 100% | PC-3 prostate 95.4% | SK-MEL-5 melanoma 104% | UACC-62 melanoma 103% | LOX IMVI melanoma 90.9% | SK-MEL-28 melanoma 106% | SK-MEL-2 melanoma 104% | EKVX NSCLC 102% | SN12C renal 109% | UO-31 renal 81.7% | TK-10 renal 119% | ACHN renal 97.2% | CAKI-1 renal 94.8% | A498 renal 120% | CCRF-CEM leukemia 102% | MOLT-4 leukemia 103%

Oc1cc2ccccc2c(-c2c(O)c(O)cc3ccccc23)c1O
active: SK-MEL-2 melanoma 5.57% | CCRF-CEM leukemia -12.5%
inactive: HCT-15 colon 28.2% | HT29 colon 45.3% | SNB-75 CNS 41.5% | SNB-19 CNS 41.5% | U251 CNS 33.9% | PC-3 prostate 14.7% | SK-MEL-5 melanoma 33.4% | UACC-62 melanoma 27.9% | LOX IMVI melanoma 14.5% | SK-MEL-28 melanoma 53.2% | EKVX NSCLC 35.9% | SN12C renal 49.3% | UO-31 renal 13.7% | TK-10 renal 19.4% | ACHN renal 23.2% | CAKI-1 renal 19.1% | A498 renal 59.1% | MOLT-4 leukemia 30.6%

CCOC(=O)c1cc(Cl)c(O)c(Cl)c1
inactive: HCT-15 colon 104% | HT29 colon 103% | SNB-75 CNS 103% | SNB-19 CNS 106% | U251 CNS 104% | PC-3 prostate 101% | SK-MEL-5 melanoma 102% | UACC-62 melanoma 105% | LOX IMVI melanoma 102% | SK-MEL-28 melanoma 106% | SK-MEL-2 melanoma 106% | EKVX NSCLC 109% | SN12C renal 107% | UO-31 renal 92.3% | TK-10 renal 108% | ACHN renal 103% | CAKI-1 renal 109% | A498 renal 104% | CCRF-CEM leukemia 90.8% | MOLT-4 leukemia 89.6%

Nc1nc2nnc(-c3ccccc3)c(-c3ccccc3)n2n1
active: SK-MEL-2 melanoma -2.91%
inactive: HCT-15 colon 94.7% | HT29 colon 97.4% | SNB-75 CNS 91.4% | SNB-19 CNS 80% | U251 CNS 111% | PC-3 prostate 86.5% | SK-MEL-5 melanoma 86.5% | UACC-62 melanoma 87.8% | LOX IMVI melanoma 87.6% | SK-MEL-28 melanoma 86.3% | EKVX NSCLC 92.8% | SN12C renal 94.7% | UO-31 renal 106% | TK-10 renal 121% | ACHN renal 98.1% | CAKI-1 renal 96.2% | A498 renal 87.4% | CCRF-CEM leukemia 102% | MOLT-4 leukemia 103%

CCCCCCCCCCCCCCCCCCSC(=N)N
inactive: HCT-15 colon 66.6% | HT29 colon 28.4% | SNB-75 CNS 88.6% | SNB-19 CNS 89.2% | U251 CNS 72.3% | PC-3 prostate 65% | SK-MEL-5 melanoma 98.3% | UACC-62 melanoma 77.6% | LOX IMVI melanoma 52.7% | SK-MEL-28 melanoma 93.5% | SK-MEL-2 melanoma 97.6% | EKVX NSCLC 88.3% | SN12C renal 65.6% | UO-31 renal 43.2% | TK-10 renal 65.5% | ACHN renal 69.9% | CAKI-1 renal 79.4% | A498 renal 84.7% | MOLT-4 leukemia 26.2%

Nc1c(Br)cc(O)c2c1C(=O)c1ccccc1C2=O
inactive: HCT-15 colon 47.7% | HT29 colon 54% | SNB-75 CNS 110% | SNB-19 CNS 95.2% | U251 CNS 92% | PC-3 prostate 84.6% | SK-MEL-5 melanoma 96.7% | UACC-62 melanoma 87.4% | LOX IMVI melanoma 34.4% | SK-MEL-28 melanoma 112% | SK-MEL-2 melanoma 55.4% | EKVX NSCLC 96.6% | SN12C renal 80.9% | UO-31 renal 85.1% | TK-10 renal 91.1% | ACHN renal 97.1% | CAKI-1 renal 83.8% | A498 renal 76.4% | CCRF-CEM leukemia 56.5% | MOLT-4 leukemia 50.1%

Cc1ccc(N2C(=O)c3cccc4c(N)c(S(=O)(=O)O)cc(c34)C2=O)cc1
inactive: HCT-15 colon 105% | HT29 colon 124% | SNB-75 CNS 111% | SNB-19 CNS 112% | U251 CNS 96.7% | PC-3 prostate 90% | SK-MEL-5 melanoma 102% | UACC-62 melanoma 97.4% | LOX IMVI melanoma 95% | SK-MEL-28 melanoma 124% | SK-MEL-2 melanoma 82.3% | EKVX NSCLC 113% | SN12C renal 105% | UO-31 renal 77.3% | TK-10 renal 124% | ACHN renal 102% | CAKI-1 renal 108% | A498 renal 136% | MOLT-4 leukemia 115%

CC(=O)/C(C)=N\OC(=O)Nc1ccccc1
inactive: HCT-15 colon 103% | HT29 colon 99.4% | SNB-75 CNS 82.7% | SNB-19 CNS 98% | U251 CNS 93% | PC-3 prostate 97.5% | SK-MEL-5 melanoma 99.1% | UACC-62 melanoma 107% | LOX IMVI melanoma 94.6% | SK-MEL-28 melanoma 112% | SK-MEL-2 melanoma 107% | EKVX NSCLC 95.6% | SN12C renal 107% | UO-31 renal 80.8% | TK-10 renal 97.5% | ACHN renal 101% | CAKI-1 renal 97.8% | A498 renal 101% | MOLT-4 leukemia 90.4%

O=C(NC1CCCCC1)c1ccc(Cl)cc1
inactive: HCT-15 colon 108% | HT29 colon 101% | SNB-75 CNS 90% | SNB-19 CNS 101% | U251 CNS 98.6% | PC-3 prostate 102% | SK-MEL-5 melanoma 101% | UACC-62 melanoma 97.6% | LOX IMVI melanoma 97.4% | SK-MEL-28 melanoma 112% | SK-MEL-2 melanoma 115% | EKVX NSCLC 98.5% | SN12C renal 103% | UO-31 renal 94.7% | TK-10 renal 102% | ACHN renal 104% | CAKI-1 renal 102% | A498 renal 82.4% | CCRF-CEM leukemia 98.4% | MOLT-4 leukemia 95.2%

Cc1nc(C)c(C(=O)O)cc1C(=O)O
inactive: HCT-15 colon 103% | HT29 colon 109% | SNB-75 CNS 91.5% | SNB-19 CNS 109% | U251 CNS 107% | PC-3 prostate 99.7% | SK-MEL-5 melanoma 111% | UACC-62 melanoma 105% | LOX IMVI melanoma 95.8% | SK-MEL-28 melanoma 112% | SK-MEL-2 melanoma 114% | EKVX NSCLC 102% | SN12C renal 125% | UO-31 renal 97.2% | TK-10 renal 112% | ACHN renal 104% | CAKI-1 renal 100% | A498 renal 89.3% | CCRF-CEM leukemia 103% | MOLT-4 leukemia 103%

COc1cc(-c2ccc(NC(=O)CC(C)=O)c(OC)c2)ccc1NC(=O)CC(C)=O
inactive: HCT-15 colon 96.7% | HT29 colon 107% | SNB-75 CNS 82.2% | SNB-19 CNS 101% | U251 CNS 89.6% | PC-3 prostate 95.1% | SK-MEL-5 melanoma 98.1% | UACC-62 melanoma 102% | LOX IMVI melanoma 96.7% | SK-MEL-28 melanoma 111% | SK-MEL-2 melanoma 108% | EKVX NSCLC 108% | SN12C renal 104% | UO-31 renal 86.3% | TK-10 renal 115% | ACHN renal 88.6% | CAKI-1 renal 97% | A498 renal 110% | CCRF-CEM leukemia 100% | MOLT-4 leukemia 89.5%
